Structures are written as SMILES. Among all 48,000 compounds or so, about 13,000 (27%) showed an effect of 50% or more. This is one part of the list.

For the assay, the system named is Wolbachia pipientis. In words: Anti-Wolbachia Cell-Based Screen. The note with it: 5 µM. Type of assay: functional. Also on record: scale not given: in the data most compounds retested in dose-response had high values.
As to `Cc1ccc(C(=O)N2CCC(C(F)(F)F)CC2)cc1N1CCNC1=O`, the “Percent Effect” value stood at 18.95%.
As to `O=C(NCC1CC1)C1CCC2(CCN(C(=O)c3cccs3)CC2)O1` (stereo not given), the “Percent Effect” value came to 94.19%.
In the case of `Cc1ccnc(N2CCN(Cc3ccccc3)CC(O)C2)c1` (stereo not given) it was 10.83%; in that of `CCOCCCNC(=O)c1cc(C(C)C)nc(N2CCCCCC2)n1`, 4.863%; in that of `Cc1ccc(C(=O)N2CCN(CCc3cccs3)CC2)c(=O)[nH]1`, 4.078%.
Regarding `Cn1cccc(NC(=O)COc2ccc(Cl)cc2)c1=O`, the “Percent Effect” value was -8.548%.
As to `CCOC[C@@]12CCC[C@@H]1CN(C(=O)c1ccc(OC)cc1)C2`, the “Percent Effect” value is given as 116.5%.
As to `Cc1cc(CN2C[C@@H](C)[C@@]3(CCN(C)C3=O)C2)oc1C.O=C(O)C(F)(F)F`, the “Percent Effect” value stood at 2.821%.
With `CC(C)(C)NC(=O)CNC(=O)c1cccnc1Oc1cccnc1`, the “Percent Effect” value is given as -29.24%.
As for `CCOc1cc(NC(=O)C2CC(=O)N(c3cccc(OC)c3)C2)ncn1` (stereo not given), the “Percent Effect” value is on record as -2.704%.
Consider `CCn1c(=O)n(Cc2nc(C3CC3)no2)c2ccccc21`, for which the “Percent Effect” value is -1.691%.
In the case of `CS(=O)(=O)NC1CCN(C(=O)COCc2ccccc2)CC1` it was -3.192%.
For `Cc1cc(N2CCC(O)CC2)nc(C2CCCN2C)n1` (stereo not given), the “Percent Effect” value stood at 110.3%.
As for `Cc1nn(C)c2nc(N(CCN(C)C)C3CCCC3)sc12`, the “Percent Effect” value is on record as -1.05%.
Consider `CNS(=O)(=O)CCCN1CCCC1c1cc(C)on1` (stereo not given), for which the “Percent Effect” value is reported as -6.242%.
In the case of `CN(Cc1cccnc1)[C@@H]1CN(C(=O)c2ccoc2)[C@@H]2CCCO[C@H]12.O=C(O)C(F)(F)F.O=C(O)C(F)(F)F` it was 116.4%; in that of `CCC(CNC(=O)N1CCOCC2(CCOCC2)C1)c1ccccc1` (stereo not given), -24.39%; in that of `CN(C)C1(C(=O)NC2CCC(Oc3ccccc3C#N)CC2)CCC1` (stereo not given), -18.62%.
Take `Cn1nc(C2CCNC2)c2c(C(=O)NCC(F)(F)F)cc(C3CC3)nc21` (stereo not given): the “Percent Effect” value is reported as 104.4%.
As for `CN(c1ccc(CNC(=O)c2ccc(O)nc2)cc1)C1CCCCC1`, the “Percent Effect” value is reported as 6.661%.
In the case of `Cc1nc(CN2CCCC2Cn2cncn2)nc2ccccc12` (stereo not given), the “Percent Effect” value is recorded as 12.85%.
For `COCCn1nc(C(=O)N(C)Cc2cccnc2)ccc1=O`, the “Percent Effect” value is recorded as 131.6%.
Consider `CC(C)(C(=O)NCC(N)=O)c1ccccc1F`, for which the “Percent Effect” value was found to be -10.57%.
Take `O=S(=O)(NCCc1c[nH]c2cc(F)ccc12)C1CCOC1` (stereo not given): the “Percent Effect” value is on record as 22.23%.
For `COC(=O)CSc1nnc(CCNC(=O)OC(C)(C)C)o1`, the “Percent Effect” value was found to be 120.8%.
For the compound `COc1ncccc1CN1CCC2(CC1)CN(c1ccccn1)CCO2.O=C(O)C(F)(F)F.O=C(O)C(F)(F)F.O=C(O)C(F)(F)F`, the “Percent Effect” value is reported as 8.158%.
As to `Cn1nnc(C2(NC(=O)c3ccccc3)CCCC2)n1`, the “Percent Effect” value is listed as -16.42%.
Take `COCC(=O)N1CCCn2c(CN3CCCC3=O)nnc2C1`: the “Percent Effect” value worked out at 88.29%.
In the case of `Cc1cc(NCCCNc2cccnc2)n2nc(C)c(C)c2n1` it was 88.33%; in that of `O=C(Nc1cc(C2CCOCC2)[nH]n1)c1cscn1`, -9.479%; in that of `CC(=O)c1cccc(NC(=O)CN2CCCCC2C2OCCO2)c1` (stereo not given), 12.92%.
For the compound `Cc1nc(CCN(C)C(=O)CN2C(=O)OC[C@@H]2c2ccccc2)no1`, the “Percent Effect” value was 2.107%.
In the case of `Cc1nn(C)c(Cl)c1C1CCCN1C(=O)c1ccc2c(c1)COC2` (stereo not given), the “Percent Effect” value is 103.2%.
In the case of `CCn1nc(C)c(CCNC(=O)C2CCCN(CC(N)=O)C2)c1C` (stereo not given), the “Percent Effect” value is listed as -1.587%.
`O[C@H]1[C@H](NCCSc2ccccn2)c2ccccc2C12CCNCC2`: the “Percent Effect” value is listed as -1.82%.
With `Cc1ccc(=O)n(CC2(O)CCN(Cc3cnc(N(C)C)nc3)CC2)n1`, the “Percent Effect” value stood at 82.15%.
Regarding `Cc1nn(C)c(C)c1CCC(=O)N1CCN(CCn2cncn2)CC1`, the “Percent Effect” value was 2.467%.
With `CC(c1cccnc1)N1CCN(CCO)CC1` (stereo not given), the “Percent Effect” value is given as 9.024%.
As for `Cc1ccc(F)c(C(=O)N2C[C@@H](C(=O)O)[C@H](c3ccccc3)C2)c1Cl`, the “Percent Effect” value was 13.68%.
In the case of `CC(C)n1ccnc1C1CCN(Cc2ccc(Cl)c(F)c2)CC1` it was -2.763%; in that of `O=C(CCn1cncn1)N1CCC2(CC1)[C@H](O)C[C@@H]2OCCO`, -12.21%; in that of `O=C(N[C@@H]1CN(Cc2ccc3c(c2)OCO3)[C@@H]2CCCO[C@@H]21)C1CC1`, -19.8%.
In the case of `Cc1nc(CN2CCN(c3ccc(SC(C)C)nn3)CC2)cs1` it was 68.89%.
As to `CC(C)N1CCC(c2cc(C(F)(F)F)n3ccnc3n2)CC1`, the “Percent Effect” value is on record as 75.91%.
`CC(NC(=O)Cn1cccn1)c1cccnc1` (stereo not given): the “Percent Effect” value is -3.155%.
Turning to `CNC(=O)CCc1cc(C)nc(C2CCN(CC(=O)N(C)C)CC2)c1`, the “Percent Effect” value was 129.2%.
On to `COc1cc(F)ccc1C(C(=O)O)N(C)CCN1CCOCC1` (stereo not given), for which the “Percent Effect” value was -4.538%.
For `COc1cccc(CSCC(=O)NCc2cccnc2)c1`, the “Percent Effect” value is on record as 3.69%.
On to `Cc1nc([C@@H]2C[C@@H]3CCN(C(=O)c4occc4C)C[C@H]3O2)no1`, for which the “Percent Effect” value was -8.664%.
With `Cc1ccc(C(=O)N2CCN(c3ccnc4ccsc34)CC2)o1`, the “Percent Effect” value turned out to be 5.784%.
In the case of `CC(C)(C)c1nc(CN2CCC(c3nc4cc(Cl)ccc4o3)CC2)no1` it was -20.96%.
`Cc1noc(CCNS(=O)(=O)N2CCCC2c2ccc(C)o2)n1` (stereo not given): the “Percent Effect” value was 4.735%.
In the case of `CC(=O)N1CCOC[C@H](OCC(=O)N(C)C)C1` it was -10.39%; in that of `Cc1nc(C)c(S(=O)(=O)NC(=O)c2ccoc2)s1`, 99%.
Consider `COc1cc(CC2CC(c3ccc4c(c3)OCO4)=NO2)cc2c1OCO2` (stereo not given), for which the “Percent Effect” value was 92.75%.

For the origin of these results see ChEMBL document CHEMBL3988442, “University of Dundee, Small-Polar-MMV Screening Library” (2021).
